From PubChem BioAssay (NCATS)
Results filed as inconclusive are left out. Calls of active or inactive are those of the source. Unless noted, calls come from the whole dose curve; as a rule, active = well fitted curve in the direction sought with a large enough effect; inconclusive = small, poorly fitted or top-dose-only effect, or another doubt; inactive = no such curve, though single readings can be large; an effect the other way counts as inactive or inconclusive.

Experiment: Confirmation and Secondary Assay for Modulators of Hemoglobin Beta Chain Splicing at IVS2 654 locus (AID 910);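 note: HeLa cells stably carrying EGFP split by mutant beta-globin IVS2-654 intron; % of control where 0% means no effect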
Details: HeLa EGFP-654 splicing reporter, GFP fluorescence, 48 h; series mostly up to 46.1 µM; activation (splicing correction): at the top concentration
How it was run: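 Readout: per-well total peak green fluorescence (488 nm ex, 500–520 nm em) from objects 5–250 µm, reflecting correct splicing of an EGFP-654 reporter. Compounds were applied for 2 days at 37 °C to overnight-plated HeLa EGFP-654 cells; controls were DMSO and 500 nM IVS2-654 PNA.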

Row | Compound | activation (splicing correction)
1 | CCN1CCCC(OC(=O)C(c2ccccc2)c2ccccc2)C1 (stereo not drawn) | -2.4% (inactive)
2 | O=C(O)CCNC(=O)c1ccccc1 | 8.43% (inactive)
3 | Cc1cc(-c2ccccc2)nnc1NCCN1CCOCC1 | 1.91% (inactive)
4 | CCN(CC)CCOc1ccc2c(c1)C(=O)c1cc(OCCN(CC)CC)ccc1-2 | 7.01% (inactive)
5 | CCN(CC)CCNC(=O)c1cc(Br)c(N)cc1OC | -2.72% (inactive)
6 | CN(C)CCC[C@@]1(c2ccc(F)cc2)OCc2cc(C#N)ccc21 | 0.208% [at 38.3 µM] (inactive)
7 | Oc1ccc(Cl)cc1Cc1cc(Cl)ccc1O | -8.84% (inactive)
8 | O=C1C(CCS(=O)c2ccccc2)C(=O)N(c2ccccc2)N1c1ccccc1 (stereo not drawn) | 0.942% (inactive)
9 | CCOC(=O)c1ccc(N)cc1 | 6.13% (inactive)
10 | CCCN(CCC)S(=O)(=O)c1ccc(C(=O)O)cc1 | 1.76% (inactive)
11 | Cc1ccccc1OCC(O)CO (stereo not drawn) | -1.51% (inactive)
12 | CCCCC(CC)CN1CN(CC(CC)CCCC)CC(C)(N)C1 (stereo not drawn) | -1.21% (inactive)
13 | C[N+]12CCC(CC1)C(OC(=O)C(O)(c1ccccc1)c1ccccc1)C2 (stereo not drawn) | 1.88% (inactive)
14 | CCOc1ccc(NC(C)=O)cc1 | 12.9% (inactive)
15 | CC(C)NCC(O)c1ccc2ccccc2c1 (stereo not drawn) | 6.92% (inactive)
16 | COc1cc(NS(=O)(=O)c2ccc(N)cc2)ncn1 | -1.55% (inactive)
17 | NC(=O)c1ccccc1O | 1.98% (inactive)

Row | Compound | activation (splicing correction)
18 | CCCCCCCCNC(C)C(O)c1ccc(SC(C)C)cc1 (stereo not drawn) | -6.43% (inactive)
19 | Oc1c(Cl)cc(Cl)c(Cl)c1Cc1c(O)c(Cl)cc(Cl)c1Cl | -6.08% (inactive)
20 | OCCOCCN1CCN(C2=Nc3ccccc3Sc3ccccc32)CC1 | 1.29% [at 38.3 µM] (inactive)
21 | O=C1C(O)=C(O)C(=O)C(O)=C1O | 9.03% (inactive)
22 | COc1ccc(C(Cl)=C(c2ccc(OC)cc2)c2ccc(OC)cc2)cc1 | -4.67% (inactive)
23 | COc1ccc(C(=O)c2ccccc2)c(O)c1 | 4.06% (inactive)
24 | Cc1cc(C)cc(OCC2CNC(=O)O2)c1 (stereo not drawn) | 3.37% (inactive)
25 | CCN(CC)CCNC(=O)COc1ccc(OC)cc1 | 9.9% (inactive)
26 | O=C1C(=O)c2ccccc2C(O)=C1C1CCC(c2ccc(Cl)cc2)CC1 (stereo not drawn) | 2.03% (inactive)
27 | O=C(O)c1ccc(S(=O)(=O)N(Cl)Cl)cc1 | 2.85% (inactive)
28 | COc1cc(C(=O)NCc2ccc(OCCN(C)C)cc2)cc(OC)c1OC | 6.45% (inactive)
29 | COc1ccc(C(=O)c2ccccc2O)c(O)c1 | 1.9% (inactive)
30 | COC(=O)C(c1ccccc1Cl)N1CCc2sccc2C1 (stereo not drawn) | -0.359% (inactive)
31 | O=C(CCCN1CC=C(n2c(=O)[nH]c3ccccc32)CC1)c1ccc(F)cc1 | -5.53% (inactive)
32 | CCC(Cc1c(I)cc(I)c(N)c1I)C(=O)O (stereo not drawn) | -3.98% (inactive)
33 | O=C(O)P(=O)(O)O | 2.65% (inactive)
34 | CN(C)CCOC(=O)C(c1ccccc1)C1(O)CCCC1 (stereo not drawn) | 5.37% (inactive)

Experiment: qHTS Assay for Identification of Small Molecule Agonists for Hypoxia Response Element Signaling Pathway (AID 914; active = well fitted activation curve with a large enough effect in the signal ratio, with a control signal flat, not every such curve was filed as active; the % refers to the signal ratio; note: potency is the fitted concentration of half-maximal effect; for activation: % of control where 0% means no effect)
Details: ME-180 (cervical carcinoma) HRE-bla reporter, beta-lactamase ratio, CoCl2, 17 h; activation: stronger effect = higher value
How it was run: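 HRE-bla ME-180 cells, overnight plating in Opti-MEM with 0.5% dialyzed FBS; cpd titration + EC50 CoCl2, 17 h, 37 degrees Celsius; CCF4 2.5 h RT; 460/530 nm ratio; AC50.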

Row | Compound | activation | Potency
35 | CCOc1ccc(NC(C)=O)cc1 | 2% (inactive) | 
36 | CCCCCCCCNC(C)C(O)c1ccc(SC(C)C)cc1 (stereo not drawn) | 0.942% (inactive) | 
37 | COc1ccc(C(=O)c2ccccc2O)c(O)c1 |  | 5.01 µM (active)

Experiment: Cell Viability - LYMP2-001 (AID 921);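 note: 0% = DMSO only and full inhibition = tetraoctylammonium bromide control wells; nearly all actives have a fitted effect of over 70% in size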
Details: LYMP2-001 lymphoblastoid cell viability; series mostly up to 92.2 µM; activity change, negative = cytotoxic: at the top concentration
How it was run: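 Cellular ATP loss read by luciferase luminescence after 24 h compound exposure at 37 C in complete medium. LYMP2-001 lymphoblastoid cells, 2500/well; qHTS concentration-response data fitted with Hill equation for AC50.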

Row | Compound | activity change, negative = cytotoxic
38 | Oc1ccc(Cl)cc1Cc1cc(Cl)ccc1O | -45.9% (inactive)
39 | CCCN(CCC)S(=O)(=O)c1ccc(C(=O)O)cc1 | -9.86% (inactive)
40 | CCOc1ccc(NC(C)=O)cc1 | -5.74% (inactive)
41 | NC(=O)c1ccccc1O | 0.192% (inactive)
42 | COc1ccc(C(Cl)=C(c2ccc(OC)cc2)c2ccc(OC)cc2)cc1 | -21.3% (inactive)
43 | COc1ccc(C(=O)c2ccccc2)c(O)c1 | -18.9% (inactive)
44 | O=C(O)c1ccc(S(=O)(=O)N(Cl)Cl)cc1 | -9.29% (inactive)

Experiment: Confirmation and Secondary Assay for Modulators of Hemoglobin Beta Chain Splicing at IVS2 705 locus (AID 930);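 note: HeLa cells stably expressing the EGFP-705 splicing reporter; GFP fluorescence per well restored by corrected splicing of the IVS2-705 intron in EGFP; % of control where 0% means no effect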
Details: HeLa EGFP-705 splicing reporter, GFP fluorescence, 48 h; series mostly up to 46.1 µM; activation: at the top concentration
How it was run: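 Read-out: total peak GFP fluorescence per well (488 nm excitation, 500-520 nm emission) by laser-scanning cytometry. Cells: HeLa EGFP-705 splicing reporter, 2 days compound exposure in Optimem/2% FCS.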

Row | Compound | activation
45 | CCN1CCCC(OC(=O)C(c2ccccc2)c2ccccc2)C1 (stereo not drawn) | 1.02% (inactive)
46 | O=C(O)CCNC(=O)c1ccccc1 | 0.441% (inactive)
47 | Cc1cc(-c2ccccc2)nnc1NCCN1CCOCC1 | 0.82% (inactive)
48 | CCN(CC)CCOc1ccc2c(c1)C(=O)c1cc(OCCN(CC)CC)ccc1-2 | 0.727% (inactive)
49 | CCN(CC)CCNC(=O)c1cc(Br)c(N)cc1OC | -1.03% (inactive)
50 | CN(C)CCC[C@@]1(c2ccc(F)cc2)OCc2cc(C#N)ccc21 | 0.239% [at 38.3 µM] (inactive)
51 | Oc1ccc(Cl)cc1Cc1cc(Cl)ccc1O | 2.79% (inactive)
52 | O=C1C(CCS(=O)c2ccccc2)C(=O)N(c2ccccc2)N1c1ccccc1 (stereo not drawn) | 0.214% (inactive)
53 | CCOC(=O)c1ccc(N)cc1 | 2.61% (inactive)
54 | CCCN(CCC)S(=O)(=O)c1ccc(C(=O)O)cc1 | -0.328% (inactive)
55 | Cc1ccccc1OCC(O)CO (stereo not drawn) | -1.08% (inactive)
56 | CCCCC(CC)CN1CN(CC(CC)CCCC)CC(C)(N)C1 (stereo not drawn) | 1.51% (inactive)
57 | C[N+]12CCC(CC1)C(OC(=O)C(O)(c1ccccc1)c1ccccc1)C2 (stereo not drawn) | 0.101% (inactive)
58 | CCOc1ccc(NC(C)=O)cc1 | 0.464% (inactive)
59 | CC(C)NCC(O)c1ccc2ccccc2c1 (stereo not drawn) | 0.392% (inactive)
60 | COc1cc(NS(=O)(=O)c2ccc(N)cc2)ncn1 | -0.181% (inactive)
61 | NC(=O)c1ccccc1O | 1.64% (inactive)

Row | Compound | activation
62 | CCCCCCCCNC(C)C(O)c1ccc(SC(C)C)cc1 (stereo not drawn) | 0.475% (inactive)
63 | Oc1c(Cl)cc(Cl)c(Cl)c1Cc1c(O)c(Cl)cc(Cl)c1Cl | 0.756% (inactive)
64 | OCCOCCN1CCN(C2=Nc3ccccc3Sc3ccccc32)CC1 | 0.159% [at 38.3 µM] (inactive)
65 | O=C1C(O)=C(O)C(=O)C(O)=C1O | 0.88% (inactive)
66 | COc1ccc(C(Cl)=C(c2ccc(OC)cc2)c2ccc(OC)cc2)cc1 | -1.27% (inactive)
67 | COc1ccc(C(=O)c2ccccc2)c(O)c1 | 1.86% (inactive)
68 | Cc1cc(C)cc(OCC2CNC(=O)O2)c1 (stereo not drawn) | -0.668% (inactive)
69 | CCN(CC)CCNC(=O)COc1ccc(OC)cc1 | 4.64% (inactive)
70 | O=C1C(=O)c2ccccc2C(O)=C1C1CCC(c2ccc(Cl)cc2)CC1 (stereo not drawn) | 0.366% (inactive)
71 | O=C(O)c1ccc(S(=O)(=O)N(Cl)Cl)cc1 | 1.34% (inactive)
72 | COc1cc(C(=O)NCc2ccc(OCCN(C)C)cc2)cc(OC)c1OC | 0.332% (inactive)
73 | COc1ccc(C(=O)c2ccccc2O)c(O)c1 | 1.07% (inactive)
74 | COC(=O)C(c1ccccc1Cl)N1CCc2sccc2C1 (stereo not drawn) | 1.17% (inactive)
75 | O=C(CCCN1CC=C(n2c(=O)[nH]c3ccccc32)CC1)c1ccc(F)cc1 | 2.92% (inactive)
76 | CCC(Cc1c(I)cc(I)c(N)c1I)C(=O)O (stereo not drawn) | -0.654% (inactive)
77 | O=C(O)P(=O)(O)O | 1.87% (inactive)
78 | CN(C)CCOC(=O)C(c1ccccc1)C1(O)CCCC1 (stereo not drawn) | 1.52% (inactive)
